From the OligoGym collection come the findings set out here.
Further: reference of the scale not given here.

One assay deals with LPAR3. In words: pooled miR-30 sensor sort-seq; sequence = guide strand. The conditions noted are these: shRNA.
TTCCTCTTGACGTACACGTAGA: the sensor-assay potency score (higher = more potent) was -0.848.
Take TTCTGTTTTTGATCACTGCCGC: the sensor-assay potency score (higher = more potent) was -0.331.
The sequence TTGACAGTCAAAGTTTTTGAAA displayed a sensor-assay potency score (higher = more potent) of -1.6.
Consider TTGGCTAATACTATCCTCTATG, for which the sensor-assay potency score (higher = more potent) is -0.824.
The same measure, in the same setting: for TAAATTAGCCAACAGGTAGTAG the value was -0.542.
In turn, ATGAGGTTGGACACTGTCCAGA displayed a sensor-assay potency score (higher = more potent) of -1.36.
On to TTGACGTACACGTAGATCCGCA, for which the sensor-assay potency score (higher = more potent) was 0.439.
Sequence TTGTAGGAGTAGATGATGGGGT showed a sensor-assay potency score (higher = more potent) of -0.155.
Take TTGCAGACTGCACCTTGGCTAA: the sensor-assay potency score (higher = more potent) is -1.28.
On the same count and under the same terms, for TTCCTGTCCAGTCATCGACAGT the value was -1.5; for TTAAACATCAGGAATACATAGG, -0.219.
Sequence TAAGACAGTCATCACCGTCTTC had a sensor-assay potency score (higher = more potent) of -0.295.

For a further assay, the target named is LRCH2. The assay is described as above. The conditions noted are these: shRNA.
In turn, TTTATTACAAGAGAAATCCAGC showed a sensor-assay potency score (higher = more potent) of -0.214.
TTCATTGCCACTTGAACTCTTC: the sensor-assay potency score (higher = more potent) came to 0.503.
Turning to TTTATTATTACTGACGACCAAA, the sensor-assay potency score (higher = more potent) was -1.09.
TATCCATTCTGCAACATGCTTG showed a sensor-assay potency score (higher = more potent) of -0.471.
In turn, TTGTTCATCTATTTGATCCTTC came in with a sensor-assay potency score (higher = more potent) of 0.648.
On the same count and under the same terms, for TTCATCTGCTGAGACACTCTTT the value was 0.135.
Turning to TTAAACATATCTGTGCTGGTGG, the sensor-assay potency score (higher = more potent) is 0.402.
On the same count and under the same terms, under TATTACTTGTAAATGATGCAGC stands 0.387; under TTCTTCTCATTGTAAATCCTGG, -0.64; under TTGCAATGGATTGTTATCCAAA, -1.31.
As for TACTTGTAAATGATGCAGCTTT, the sensor-assay potency score (higher = more potent) stood at 0.0854.
For TTCATCTATTTGATCCTTCTGA, the sensor-assay potency score (higher = more potent) was determined as 0.249.

A further assay addresses LRRC14. Described as above. The conditions noted are these: shRNA.
For TTGAAGCGCAGGTCCACGCGGC, the sensor-assay potency score (higher = more potent) is -0.0617.
Still for that read-out and setting: under TACCACTGTCTTCTTGTCCATG stands -0.472; under TTCCACACCATCATCCAAGAGG, -1.09; under TAGCGGAAGTTGTCCTCGCCAT, -0.494.
With TTGTCCTCGCCATCCACGGAGG, the sensor-assay potency score (higher = more potent) was -1.48.
The same measure, in the same setting: for TACGGCAGCAGTACAGTCCCAC the value was -0.572.
The same measure, in the same setting: under TTGAGGTGGGCAGCATGTGGGC stands -1.24; under TCACGCAGACAGGTGAAGCGGC, -0.746; under TAGCAGTCCACAGGGAAGGGGT, -0.698.
Sequence ATGCACATAGTGGAGCCGCAGG came in with a sensor-assay potency score (higher = more potent) of -1.72.
TTGTCCATGAAGGCCACCTTGA had a sensor-assay potency score (higher = more potent) of -1.21.
In turn, TGGCACTGCAGCACCTGCCGTG displayed a sensor-assay potency score (higher = more potent) of -0.778.
